Compound activity (PubChem)
Shown are actives, neighbours in structure and some others; about 4% of the full set was active somewhere.
Mtb bLac sens = beta-lactam sensitization of Mtb H37Rv, H37Rv; M. tuberculosis H37Rv growth with meropenem, percent inhibition; inhibition, % at 25 µM; actives 0.27% (n = 330,000); call rule not given here;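 also: growth measured after seven days incubation then overnight dye step; 0% = bacteria only wells and 100% = bacteria with antibiotic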
GDH-TPI counter = GDH-TPI coupling enzyme inhibitors, primary screen, artefact control for M. tuberculosis FBA inhibitor project, biochemical, absorbance, full deck; inhibition, % at 4.8 µM; GDH-TPI coupled enzyme counterscreen, NADH absorbance; actives 1.2% (n = 360,000); in the data active = inhibition above about 30%;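 also: 0% = DMSO wells and 100% = wells lacking the enzyme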
RecA intein inh = Mtb RecA intein splicing inhibitors, primary screen, biochemical, fluorescence, HTS; Protein RecA (Mycobacterium tuberculosis (strain ATCC 25618 / H37Rv)), P9WHJ3; cell-free RecA intein splicing; inhibition, % (test concentration not listed); actives 0.75% (n = 290,000); in the data active = inhibition above about 30%; inconclusive = no clear call, values can overlap the other calls;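 also: 0% = vehicle wells and 100% = reference inhibitor control wells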
Rv3671c protease = Rv3671c serine protease inhibitors, primary screen, biochemical, fluorescence polarization, M. tuberculosis H37Rv; P9WHR9; inhibition, % at 5.96 µM; actives 0.048% (n = 320,000); in the data active = inhibition above about 38%;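 also: extracellular domain of Rv3671c used as enzyme; 0% = enzyme with DMSO and 100% = no enzyme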
Mtb UGM inh = M. tuberculosis UGM enzyme inhibitors, primary screen, biochemical, fluorescence polarization, single point; UDP-galactopyranose mutase (Mycobacterium tuberculosis (strain ATCC 25618 / H37Rv)), …; inhibition, % at 10 µM; purified UGM, fluorescence polarization probe displacement; actives 0.06% (n = 320,000); in the data active = inhibition above about 10%, passing the limit was not always enough; inconclusive = no clear call, values can overlap the other calls
Mtb FBA inh = Mtb FBA enzyme inhibitors, primary screen, biochemical, fluorescence, strain H37Rv; purified M. tuberculosis FBA, fluorescence read-out; inhibition, % at 1 µM; actives 2.3% (n = 360,000); AID 588726, 2011; in the data active = inhibition above about 27%;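 also: 0% = vehicle and 100% = reference inhibitor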
Target sequence (P9WQA3 whole entry, looked up): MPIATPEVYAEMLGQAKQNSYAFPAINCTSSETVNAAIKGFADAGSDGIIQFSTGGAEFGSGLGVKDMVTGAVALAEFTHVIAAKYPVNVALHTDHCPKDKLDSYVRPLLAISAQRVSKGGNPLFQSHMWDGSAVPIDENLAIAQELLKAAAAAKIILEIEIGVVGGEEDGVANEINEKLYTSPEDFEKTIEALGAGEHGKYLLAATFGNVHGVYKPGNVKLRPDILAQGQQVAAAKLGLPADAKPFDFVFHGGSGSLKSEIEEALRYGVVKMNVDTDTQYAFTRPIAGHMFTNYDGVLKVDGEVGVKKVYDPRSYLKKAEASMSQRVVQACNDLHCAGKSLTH
Starred values were filed as active, the others as inactive; i = inactive; ? = inconclusive; nt = no result shown; + = active, no number.

SMILES | Mtb bLac sens | GDH-TPI counter | RecA intein inh | Rv3671c protease | Mtb UGM inh | Mtb FBA inh
CC(=O)N1N=C(c2ccc(C)o2)CC1c1ccc(F)cc1 (stereo not drawn) | -2.9 | 70.7* | 1.9 | 7.5 | 0.8 | -0.6
CC(C)CCn1c(N)c(C(=O)NCc2cccs2)c2nc3ccccc3nc21 | 2.7 | -3.8 | 88.1* | -2.5 | -1.8 | 2.3
CCOc1ccc(C(=O)N/N=C(\c2ccccc2)c2ccccn2)cc1 | 97.7 | 32.5* | 2.1 | 7.6 | 2.5 | 0.3
COCCNc1c([N+](=O)[O-])c(=O)n(-c2ccccc2)c2ccccc12 | 5.4 | 4.2 | -4.3 | 8.1 | 0.0 | -1.4
NNC(=O)/C(=C/c1cccs1)NC(=O)c1ccccc1Cl | -7.0 | 42.7* | 1.3 | -2.9 | 0.0 | -3.0
O=S(=O)(N/N=C/c1ccc(N2CCOCC2)cc1)c1ccc(Br)cc1 | -6.0 | 36.4* | 3.5 | -3.5 | 0.2 | 1.0
Fc1ccccc1/C=N/Nc1ncnc2nc[nH]c12 | 5.2 | 28.4 | -7.3 | 9.7 | -0.7 | -2.1
CCCCn1c(-c2cccs2)nc2nc3ccccc3nc21 | 15.1 | 23.4 | -119.7 | 3.8 | 0.0 | +
COc1ccc(CCN2C(=O)C(Oc3ccccc3C)C2c2ccc3c(c2)OCO3)cc1 (stereo not drawn) | -5.1 | 8.7 | -7.8 | -6.5 | -1.3 | 1.6
CC1(NC(=S)NCCO)CCS(=O)(=O)C1 (stereo not drawn) | -2.4 | -6.5 | -2.4 | 13.1 | 2.1 | 3.6
O=C(Nc1cccnc1)c1cc2c(ccc3ccccc32)o1 | -2.4 | 31.8* | -1.0 | -30.5 | -2.8 | 0.5
CCOc1ccc(NC(=O)N2CCC(NC(=O)C(Cc3ccccc3OC)NC(C)=O)CC2)cc1 (stereo not drawn) | -10.8 | 1.9 | -0.1 | 2.4 | -1.3 | -0.3
CN(CCO)c1ccc(C=NNc2ccc([N+](=O)[O-])cc2S(=O)(=O)Nc2ccccc2C(=O)O)cc1 | 2.5 | 32.7* | nt | 8.9 | 3.8 | -19.1
O=C(O)CC1S/C(=N/N=C/c2ccc(-c3ccc(Cl)c([N+](=O)[O-])c3)o2)NC1=O (stereo not drawn) | 1.2 | 17.2 | 5.3 | 8.8 | 5.2 | -2.1
CC1(C)Cc2ccccc2-c2nc(NCCCO)[nH]c(=O)c21 | -2.9 | 11.4 | 0.7 | -1.7 | 2.4 | 199.8*
C=CCNC(=O)c1c(N)n(-c2cccc(S(N)(=O)=O)c2)c2nc3ccccc3nc12 | 13.0 | 16.9 | i | -9.7 | -0.8 | 115.9*
CC(/C=N/n1cnnc1)=C\c1ccco1 | 12.8 | 38.7* | 3.0 | -8.5 | -1.0 | 0.6
COc1cccc(OCc2cc(C(=O)N3CCN(C)C(c4ccccc4)C3)no2)c1 (stereo not drawn) | 16.7 | 1.7 | 2.7 | -5.4 | -2.4 | -1.1
CCc1nc2c(OCC(=O)c3ccc(Cl)cc3Cl)cccn2c1N(C)C(=O)c1cccs1 | nt | 10.1 | nt | nt | nt | -0.3
COc1cccc(-n2c(N)c(C(=O)Nc3c(C)n(C)n(-c4ccccc4)c3=O)c3nc4ccccc4nc32)c1 | 6.8 | 36.5* | nt | -2.9 | -5.4 | 9.9
O=C(Nc1ncc2c(n1)-c1ccccc1CC2)c1ccccc1 | 0.4 | 2.2 | -0.1 | 1.1 | 0.3 | -0.2
Cc1cc(NCCCN2CCOCC2)n2c(nc3ccccc32)c1C#N | -2.7 | 3.3 | -144.4 | -7.1 | 2.4 | +
COc1ccc(CN2CCNC(=O)C2CC(=O)N(C)Cc2ccncn2)c(OC)c1 (stereo not drawn) | 3.6 | 3.2 | 30.5* | 0.1 | -2.2 | -1.8
CCCCN(C)Cc1c(O)ccc2c(-c3ccccc3)cc(=O)oc12 | 7.9 | 2.2 | -36.1 | -0.7 | -2.8 | 5.6
FCCCOc1ccc(-c2ccnc3ncnn23)cc1 | 2.0 | 0.3 | 1.4 | -1.3 | 1.4 | +
SMILES | Mtb bLac sens | GDH-TPI counter | RecA intein inh | Rv3671c protease | Mtb UGM inh | Mtb FBA inh
C=C[C@]1(C)C=C2C(=O)[C@@]3(O)OC(=O)[C@@]4(CCCC(C)(C)[C@H]34)[C@@]2(O)CC1 | nt | nt | nt | nt | nt | 0.5
CCOc1ccc(-c2cc(C)[n+](CCN3CCOCC3)c(-c3ccc(OCC)cc3)c2)cc1 | 55.5 | 41.0* | -0.2 | 2.1 | -0.9 | 19.0
COC(=O)C1=CN(Cc2ccc(F)cc2)C=C(C(=O)OC)C1c1ccc(O)c(OC)c1 | 0.5 | 13.8 | -1.7 | nt | -0.4 | 5.6
CCCCNS(=O)(=O)c1ccc2nc(-c3cccnc3)cc(C(=O)NCCOC)c2c1 | -1.9 | 31.8* | 0.0 | -8.5 | -2.1 | 1.2
Cc1c(O)ccc2c(CC(=O)N[C@@H](Cc3ccccc3)C(=O)O)cc(=O)oc12 | 4.8 | 14.7 | -188.0 | nt | -0.1 | 164.8*
Cc1cc(=O)oc2c3c(cc(OCC(=O)NC(Cc4ccc(Cl)cc4)C(=O)O)c12)OC(C)(C)CC3 (stereo not drawn) | -3.2 | 13.7 | 0.4 | 8.7 | 4.3 | +
O=C(Nc1nnc(-c2cccnc2)s1)c1cccs1 | -11.1 | 41.6* | 1.2 | -0.2 | 3.2 | 2.7
COC(=O)c1ccc(S(=O)(=O)c2ccccc2)c(N)c1 | 0.1 | 9.7 | -2.2 | -5.4 | 0.9 | 121.4*
CCc1c(C)c2cc(Cl)c(O)c(CN3CCCC3)c2oc1=O | 14.2 | 7.8 | -96.9 | nt | -1.1 | +
COc1cccc(CCNC(=O)C2CCC(=O)N(Cc3cccc(OC)c3)C2)c1 (stereo not drawn) | 5.9 | 0.3 | 1.8 | 9.5 | 0.2 | 2.0
CC1CC(C)(C)CC2(C1)NC(=O)N(CC(=O)N1CCN(Cc3ccc(C#N)cc3)CC1)C2=O (stereo not drawn) | nt | 2.8 | nt | nt | nt | 0.0
COc1cc(NC(=O)Cn2ncc(Cl)c(Cl)c2=O)c(C)cc1[N+](=O)[O-] | nt | 3.0 | 53.0* | nt | nt | -1.6
CC(=O)c1c(O)cc2c3c1OC(C)(C)C1CCC(C)(CC31)O2 (stereo not drawn) | nt | 12.0 | nt | nt | nt | -0.1
O=C(NCCNC(=O)c1ccc(-c2cc(Cl)ccc2Cl)o1)c1cnccn1 | nt | 15.9 | nt | nt | nt | 3.3
Cc1cc(=O)oc2cc(NC(=O)c3cccc(S(=O)(=O)N(C)C)c3)ccc12 | 3.3 | -6.8 | -1.2 | 1.4 | 0.8 | 3.9
CCNC(=O)C1(C)CCN(C(=O)c2cccc(Cl)c2)C1 (stereo not drawn) | nt | 6.4 | nt | nt | nt | -2.5
Cc1cccc(Oc2nc(-c3ccccc3)cc(C)c2S(C)(=O)=O)c1C | -7.3 | -9.5 | 13.8 | -11.9 | -0.9 | 13.3
Nc1nc(-c2cc(O)ccc2[N+](=O)[O-])cc(-c2ccccc2)c1[N+](=O)[O-] | 2.3 | 32.9* | -18.9 | nt | -1.6 | 2.7
COc1ccc2sc3cccc(NCCN(C)C)c3c(=O)c2c1 | nt | nt | nt | nt | nt | -10.1
Cc1cc(C)c2c(N)c(C(=O)NN3CC(=O)N(c4cccc(Cl)c4)CC3=O)sc2n1 | 1.8 | 3.2 | -9.9 | 3.5 | 0.8 | 14.6
